# Source: PubChem (National Center for Advancing Translational Sciences (NCATS))
# Most compounds without a hit are left out; they make up all but 1.2% or so of the library.
# Giardia FBPA inh: blocks Giardia fructose-bisphosphate aldolase activity; A8B2U2; purified Giardia FBPA; Potency, µM (doses to about 59.6 µM), usual class: inhibitors; 290,000 tested, 0.71% active; further: nearly all actives have a fitted effect of over 55% in size
# Target sequence (A8B2U2 whole entry, looked up): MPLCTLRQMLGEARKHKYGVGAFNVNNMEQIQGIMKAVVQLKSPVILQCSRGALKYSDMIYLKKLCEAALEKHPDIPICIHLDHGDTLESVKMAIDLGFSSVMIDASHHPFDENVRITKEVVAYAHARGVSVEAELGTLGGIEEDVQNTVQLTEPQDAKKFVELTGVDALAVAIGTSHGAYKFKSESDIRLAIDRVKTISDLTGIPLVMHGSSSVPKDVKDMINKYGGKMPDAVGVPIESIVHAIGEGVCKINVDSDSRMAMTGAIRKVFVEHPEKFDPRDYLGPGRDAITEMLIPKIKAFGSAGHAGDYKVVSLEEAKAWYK
#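 40 nM FBPA preincubated 10 min at RT with compound (up to 57.5 uM final), then substrate plus GAPDH/TPI/NAD/arsenate coupling and diaphorase/resazurin added. Fluorescence read after 20 min at RT, 525/598 nm.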
# TbPYK inhibitor: blocks Trypanosoma brucei pyruvate kinase; Q57TT1; TbPYK enzyme, Kinase-Glo Plus ATP luminescence, 45 min; Potency, µM (doses to about 76.8 µM), actives largely listed as inhibitors; 410,000 tested, 0.12% active; AID 624173; further: nearly all actives have a fitted effect of over 50% in size
#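 In this concentration-response screen, enzyme-free wells defined baseline while DMSO plates tracked drift. Each reaction combined TbPYK, substrate, compound and 130 uM ADP for 45 min at room temperature. Kinase-Glo Plus luminescence gave the signal.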
# AMA1-RON2 inh: AMA1-RON2 (P. falciparum) interaction inhibition; AlphaScreen AMA1-biotinylated RON2 peptide binding; Potency, µM (titrated, usually from 58.2 µM), usual class: inhibitors; 360,000 tested, 0.2% active; further: nearly all actives have a fitted effect of over 45% in size
#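 AMA1 (3D7) with his tag at 25 nM final met compounds first, then biotinylated RON2 peptide at 25 nM; detection used donor plus acceptor beads, 10 µg/mL apiece, read by AlphaScreen after 30 min at room temperature.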
# NS1 function inh: influenza NS1 inhibition. Potency, µM (top dose mostly 46.1 µM). 270,000 tested, 0.4% active; calls by dose curve; further: actives are rising curves; nearly all actives have a fitted effect of over 50% in size
#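 A cell-based growth assay was used: compounds that relieve NS1-induced slow growth of budding yeast raise OD600. Assay medium was yeast nitrogen base with ammonium sulphate and -URA supplement, pH 6.0, with 2% galactose.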
# LmPK inhibitor: LmPK (Leishmania mexicana) enzyme inhibition; Q27686; purified LmPK, Kinase-Glo ATP luminescence, 1 h; Potency, µM (doses to about 57.5 µM), hits mostly inhibitors; 290,000 tested, 0.37% active; AID 1721
#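 Screened at intermediate enzyme activity to detect both inhibitors and activators: LmPK at 0.1 nM, with a 0.5 nM enzyme column as activation reference. PEP 0.5 mM, ADP 0.1 mM; ATP detected by luminescence after 1 h.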
# Hits are given with their value; . = inactive; ? = inconclusive; / = not tested or not shown; [ ] = remark or other dose. Unless noted, the call rests on the fitted dose curve; in most records, active means well fitted curve in the direction sought with a large enough effect; inconclusive means small, poorly fitted or top-dose-only effect, or another doubt; inactive means no such curve, though single readings can be large; an effect the other way counts as inactive or inconclusive.
SMILES,Giardia FBPA inh,TbPYK inhibitor,AMA1-RON2 inh,NS1 function inh,LmPK inhibitor
N#C/C(=C/c1ccc(N2CCCCC2)cc1)c1cccc(F)c1,.,.,15.8µM,.,.
CC[C@H](C)[C@H](N)C(=O)N[C@@H](CCCNC(=N)N)C(=O)N[C@@H](CCC(N)=O)C(=O)NCC(=O)N1CCC[C@H]1C(=O)N[C@@H](CCCCN)C(=O)N[C@@H](CCC(=O)O)C(=O)N1CCC[C@H]1C(=O)N[C@@H](Cc1ccccc1)C(=O)N[C@@H](CCCNC(=N)N)C(=O)N[C@@H](CC(=O)O)C(=O)N[C@@H](Cc1ccc(O)cc1)C(=O)N[C@H](C(=O)N[C@@H](CC(=O)O)C(=O)N[C@@H](CCCNC(=N)N)C(=O)N[C@@H](Cc1ccccc1)C(=O)N[C@@H](Cc1ccc(O)cc1)C(=O)N[C@@H](CCCCN)C(=O)N[C@H](C(=O)N[C@@H](CC(C)C)C(=O)O)[C@@H](C)O)C(C)C,.,/,/,/,/
CC1CCCCN1CCCNC(=O)c1cc(Sc2cccc(Cl)c2)nc2ccccc12 (stereo unspecified),/,.,/,/,/
C=CCn1c(-c2csc3ccccc23)n[nH]c1=S,.,?,.,.,11.2µM
Cc1ccc(NC(=O)CCCn2c(=O)c3cccn3c3ccccc32)cc1C,/,.,/,/,/
Cc1cc(NCCN)nc2ccccc12,.,.,.,.,.
CC1(C)N=C(N)NC(Nc2cccc(Br)c2)=N1,.,.,.,.,.
O=[N+]([O-])c1ccc(/C=N/N2CCN(Cc3ccccc3)CC2)cc1,.,.,25.1µM,.,.
CN1/C(=N\O)c2cccc3cccc1c23,8.9µM,.,.,.,.
C/C(=N/Nc1ccccc1[N+](=O)[O-])c1ccc([N+](=O)[O-])cc1,.,.,.,.,.
O=C(Nc1ccccc1C(=O)N/N=C/c1ccco1)c1ccc(F)cc1,.,.,.,.,16µM
CC1(C)C(/C=C/C=C/C=C/C=C2\N(CCCCS(=O)(=O)O)c3ccc4ccccc4c3C2(C)C)=[N+](CCCCS(=O)(=O)[O-])c2ccc3ccccc3c21,/,?,8.91µM,/,/
O=c1cc(-c2ccccc2)[nH]n1-c1ccccc1,/,.,.,/,/
CN(C)c1ccc(/C=C2\SC(=S)N(Nc3ncc(C(F)(F)F)cc3Cl)C2=O)cc1,.,.,.,.,.
COCCN1CCn2c(nc3cc(NC(C)=O)ccc32)C1,.,.,.,.,.
Cc1nn(-c2ccccc2)c2[nH]c(=O)c(CNc3ccc4c(c3)OCCO4)cc12,.,.,.,.,.
Cc1ccc(-n2c(CSc3nc(C)cc(C)n3)n[nH]c2=S)cc1,.,7.1µM,.,.,?
N/C(=N\OC(=O)c1cccs1)c1ccccc1,.,?,.,.,12.6µM
O=C(COc1ccc(Cl)cc1Cl)Nc1ccccn1,.,?,.,.,5.01µM
CC(=O)NC1(C(F)(F)F)C(=O)Nc2c1c(=O)n(C)c(=O)n2C (stereo unspecified),.,.,.,.,.
O=C(N/N=C/C=C\c1ccccc1[N+](=O)[O-])c1ccccn1,.,.,.,.,.
CC1=C/C(=N\Nc2ccccc2[N+](=O)[O-])CC(C)(C)C1,.,.,3.55µM,.,.
Cc1ccc(-n2c(Cc3ccccc3)n[nH]c2=S)cc1,.,?,.,.,7.9µM
CCCCn1c(Cc2ccccc2)n[nH]c1=S,.,11.2µM,.,.,?
COc1cc2c(C#N)c(N3CCc4ccccc4C3)nc(N)c2c(N)n1,1.8µM,.,?,.,.
SMILES,Giardia FBPA inh,TbPYK inhibitor,AMA1-RON2 inh,NS1 function inh,LmPK inhibitor
C/C(=N\NC(=O)c1cc(C)[nH]n1)c1cccs1,.,.,.,/,.
CCOC(=O)N1CCN(S(=O)(=O)c2ccc(C(=O)NNc3nc4cc(C)cc(C)c4s3)cc2)CC1,?,.,.,?,.
Cc1cccc(-n2c(-c3csc(C(C)C)c3)n[nH]c2=S)c1,.,?,.,.,10µM
C[C@@H]1C[C@H]2[C@H]3C[C@@H](F)C4=CC(=O)C=C[C@]4(C)[C@@]3(Cl)[C@@H](O)C[C@@]2(C)[C@@H]1C(=O)COC(=O)C(C)(C)C,.,.,/,/,/
Cc1cccc(-n2c(-c3csc(C)c3C)n[nH]c2=S)c1,.,?,.,.,11.2µM
COc1ccc([C@]23Cc4cc(OC)c(OC)cc4C(O2)c2c(cc(C)n(Cc4ccccc4)c2=O)O3)cc1,.[12.9 µM],/,/,.,.[11.5 µM]
COc1ccccc1NS(=O)(=O)c1ccc(C(=O)NCC2(N(C)C)CCCCC2)cc1,/,.,.,/,/
O=C(O)/C=C\c1ccc(O)c(O)c1,.,/,/,/,/
COc1ccc(C)cc1NCc1ccc(OC)c(C)c1OC,?,.,28.2µM,.,.
Cc1cc(C)c(NC(=O)CSc2nnc(-c3ccccn3)n2N)c(Cl)c1,.,.,18µM,.,.
S=c1[nH]nc(COc2ccc(Cl)cc2)n1-c1ccccc1,.,8.9µM,.,.,?
C=CCNCCOCCOc1ccc(Cl)cc1C(C)(C)C,.,.,?,.,.
O=[N+]([O-])c1ccccc1C=NN1CCCCCC1,/,.,17.8µM,/,/
CCOC(=O)C1CCN(c2nc(N)c3c(N)nc(SCC(=O)O)cc3c2C#N)CC1,7.1µM,.,.,.,.
CC(C)C(=O)OCC(=O)[C@@]12OC(C3CCCCC3)O[C@@H]1CC1C3CCC4=CC(=O)C=C[C@]4(C)C3[C@@H](O)C[C@@]12C (stereo partly specified),/,.,/,/,/
CCOc1cc(N2CCOCC2)c(OCC)cc1NC(C)C(=O)N1CCN(CC)CC1 (stereo unspecified),5µM,.,.,/,.
On1c2c(c3c4nonc4ccc31)CCCC2,5.6µM,/,/,.,.
N=c1ccn2c(n1)O[C@H]1[C@@H](OP(=O)(O)O)[C@H](CO)O[C@H]12,/,/,/,.,/
Cc1cc(NC(=O)c2ccoc2C)no1,.,.,.,.,17.8µM
CN(C)C(=O)CCSC(SCCC(=O)O)c1cccc(/C=C/c2ccc3ccc(Cl)cc3n2)c1 (stereo unspecified),/,.,/,/,/
CC(OC(=O)c1c2c(nc3ccccc13)/C(=C\c1ccc3c(c1)OCO3)CCC2)C(=O)Nc1ccc(S(N)(=O)=O)cc1 (stereo unspecified),.,.,.,11.2µM,.
c1ccc2c(CSCc3cccc4ccccc34)cccc2c1,/,/,/,.,/
Cc1ccn2cc(-c3ccc(O)c(O)c3)nc2c1,?,.,2.51µM,.,?
Cc1occc1C(=O)Nc1cccc2ccccc12,.,.,.,.,25.1µM
CCOC(=O)c1ccc(N/C=C/C(=O)c2ccco2)cc1,.,.,.,.,14µM
SMILES,Giardia FBPA inh,TbPYK inhibitor,AMA1-RON2 inh,NS1 function inh,LmPK inhibitor
CN1CCN(CCCNC(=O)C2CCN(c3nnc(-n4cccc4)s3)CC2)CC1,.,.,.,.,.
CCCCc1c(O)c2ccccc2n(CCCC)c1=O,.,.,.,.,.
Cc1ccc(NC(=S)N2CCN(Cc3ccccc3)CC2)cc1,.,.,.,/,.
S=c1[nH]nc(Cc2ccccc2)n1-c1ccc(Cl)cc1,.,2.8µM,.,.,.
CCOc1ccc(/C=N/NC(=O)c2[nH]ncc2Br)c(O)c1,.,?,.,.,7.94µM
Cc1ccc(CCNC(=O)C2CCCN(C(=O)c3cc4sccc4n3C)C2)cc1 (stereo unspecified),.,8.91µM,.,.,.
Cc1ccc(NC(=O)c2ccoc2C)cc1C,.,.,.,.,14.1µM
CCCc1cc(-c2n[nH]c(=S)n2-c2cccc(C)c2)cs1,.,?,.,.,?
CCOC(=O)N1CCc2c(sc3c2c(=O)n(-c2ccccc2C(F)(F)F)c(=O)n3Cc2ccccc2C)C1,/,.,/,/,/
O=C1NC(=S)S/C1=C1\Sc2ccccc2N1CCCS(=O)(=O)O,?,.,.,.,15.8µM
